# Source: the supplement of paper PMC6555819
# Key:
# Test in all cases: PBM binding z-score (relative to random genomic background probes); higher = stronger binding; sequences stand for … in GC…GCGATTGACAGCGTAGAATGAAGG
# [1] = system: FXR:RXRa (NR concentration 270 nM, RXRa partner concentration 90 nM)
# In short: (§1)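 Binding z-scores take random background probes as their reference. They come from custom Agilent 4×180K protein-binding microarrays incubated 1 h with ligand-free nuclear receptor dimers, with antibodies against each partner (one per run) detecting binding. Scanned fluorescence was regression-normalized.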
# [2] = system: LXRa:RXRa (NR concentration 270 nM, RXRa partner concentration 90 nM)
# In short: as §1
# [3] = system: LXRa homodimer (NR concentration 270 nM)
# In short: as §1
# [4] = system: LXRb:RXRa (NR concentration 270 nM, RXRa partner concentration 90 nM)
# In short: as §1
# [5] = system: LXRb homodimer (NR concentration 270 nM)
# In short: as §1
# [6] = system: PPARa:RXRa (NR concentration 270 nM, RXRa partner concentration 90 nM)
# In short: as §1
# [7] = system: PPARg:RXRa (NR concentration 180 nM, RXRa partner concentration 90 nM)
# In short: as §1
# [8] = system: PPARg:RXRa 270nM:90nM, anti-RXR (NR concentration 270 nM, RXRa partner concentration 90 nM)
# In short: as §1
# [9] = system: PPARg:RXRa 30nM:10nM, anti-RXR (NR concentration 30 nM, RXRa partner concentration 10 nM)
# In short: as §1
# [10] = system: PPARg:RXRa 90nM:30nM, anti-RXR (NR concentration 90 nM, RXRa partner concentration 30 nM)
# In short: as §1
Sequence,PBM binding z-score [1],PBM binding z-score [2],PBM binding z-score [3],PBM binding z-score [4],PBM binding z-score [5],PBM binding z-score [6],PBM binding z-score [7],PBM binding z-score [8],PBM binding z-score [9],PBM binding z-score [10]
CAAACTAGGTCACCGGTAGGTCAAAGTCCGCATG,5.71,4.92,3.87,4.52,0.66,5.98,9.32,7.44,5.74,7.12
GCGACTGGGGCATCAGCAGGTTGCCATAACTTAA,-0.664,-0.697,-0.615,-0.443,-1.37,0.348,0.434,0.229,-0.762,-0.301
CCTAGCAGGCCAGGGTCGCTCAAGCATTTCGCTT,1.21,1.49,-0.612,1.26,-1.47,2.58,-0.528,0.271,-1.11,-0.71
CACGAAAGGTCGGTTGAGGTGAGTATACGGATAA,2.53,2.25,0.0219,1.7,0.387,3,0.823,1.36,0.246,0.906
CCTTACGGGTCACGAGGTGATAGCACGACGAGCG,6.73,4.27,-0.242,3.42,-0.279,5.82,7.42,6.5,3.14,5.75
CTTCCAAGGTCAGCAGGTCAGTGAAAGCGACGTG,5.62,4.48,0.986,3.24,0.067,4.87,3.78,4.64,1.14,3.27
AATACAGGGTCACTAAGCCAGAGTAGGTACGAAT,6.17,4.69,0.732,3.96,0.99,5.51,6.22,5.26,2.31,3.83
CATACAGGGTCAGCTATGCCAGAGTAGGGACGGC,4.14,2.68,-0.0915,1.98,0.359,4.21,3.53,2.58,0.968,1.77
GCGACTGGGGCAAAGCAGTTTACCATAAGGTTGG,-0.303,-0.296,-0.507,-0.071,-1.21,0.822,1.17,1.31,-0.433,0.756
CGAACTAGGTCATCCCGGACAGTGAATACATTGA,4.18,2.56,0.912,2.09,0.361,4.71,7.36,6.47,3.85,6.17
TCTTATAGATCAAGCAGGTTAAGAAAGCCTGAGT,0.514,0.381,-0.0643,0.19,-0.324,0.961,-0.00693,1.62,3.48,2.75
GCTATTATTTGAAAGGGCAACCGAATGATTCTCG,0.306,0.97,1.37,0.925,0.441,1.08,0.626,1.41,0.637,0.844
ACTAGCAGGCCAACGGTCACTCAAGATTAGTCCG,-0.155,-0.0207,0.0255,-0.508,-0.572,1.37,2.56,3.92,2.08,3.72
CGAACTAGGACAGAACAGGACAGTGAAGGATGAT,-0.286,-0.561,-0.364,-0.706,-0.58,-0.0263,1.23,0.13,0.00825,0.0847
GCTAGTTGGTCAATAAAAGGTCACACACCGGTCG,3.63,5.13,6.33,4.53,0.973,4.39,2.18,3.93,1.16,2.9
GCTAGCAGGCCATTTGGGTCACTCACTGACGGGC,0.237,-0.137,-0.55,-0.212,-0.64,1.16,0.358,0.596,-0.357,0.202
ATCTCTAGGTAACAAGTTCGGTGAAAGAGAGGAC,0.656,0.804,0.56,0.383,0.814,0.973,1.13,1.67,0.766,1.35
CCTACTGGGCCAAAAAGGTCATTAATGCCGATAA,2.98,3.74,2.97,4.21,0.494,4.39,2.98,3.7,1.44,2.96
CCTACTGGTCCAAAAAGGTCATTGATGCCGATAA,3.82,4.66,3.95,4.54,1.21,4.72,1.53,2.98,0.82,2.04

Sequence,PBM binding z-score [1],PBM binding z-score [2],PBM binding z-score [3],PBM binding z-score [4],PBM binding z-score [5],PBM binding z-score [6],PBM binding z-score [7],PBM binding z-score [8],PBM binding z-score [9],PBM binding z-score [10]
CCTAGTTGGTCAGTAGGTCACACACCGGATATGA,1.75,1.75,1.22,1.64,0.533,3.62,4.58,4.46,2.18,3.85
TCTTGTAGATCAGCAGGTTAAGAATGCTGGCCAA,-0.0205,0.0347,-0.38,0.151,-0.573,0.607,-0.224,1.26,2.68,2.04
CGTCAAAGTTCAAGGTAACATAACAGAAAGCAGC,6.08,5.39,2.7,3.37,1.22,4.67,4.56,5.16,2.16,3.9
ATATGTAGTTTAGCTGGGGTCATTCAGACTAGGC,4.14,4.3,2.38,4.58,1.66,4.45,1.66,2.42,0.899,1.87
TCTTGTAGATCAATACAGGTTAAGAAAGTGCGCT,0.747,2.01,0.393,1.23,0.0132,1.29,0.19,1.49,2.99,2.11
CCAGAGAGGTGAAAGGTAACTCAGTCTGGTACGC,1.97,1.72,-0.386,1.72,-0.316,4.52,6.53,6.32,4.89,6.42
TCTTGTAGATCACCAGGTTAAGAAAGCTGGCCAA,0.657,0.602,-0.148,0.696,0.00375,1.47,0.304,2.21,3.04,2.67
TCTAGTTGGTCAAAGGTCACCCACTCGAAATGCG,5.47,5.45,3.51,5.12,1.68,6.36,11.3,9.99,10.9,12.3
AGTCAAAGTTCAGGACGGGGTAACGTAAAGCACG,4.41,4.06,1.34,2.69,1.48,3.58,4.9,5.07,2.19,4.12
TCTTGTAGCTCAACAGGAGGTTAAGAAAGATCGA,-0.163,0.472,-0.218,0.222,-0.709,0.659,-0.365,0.868,2.01,1.4
CGTCCAAGGTCAGCAGGTCAGCGAAAGCGACGTG,6.11,4.35,0.407,3.19,-0.541,4.9,4.79,4.99,1.45,3.69
AGAATGACGTTAAGATCAGGGAAACAGAATACAT,-0.19,-0.216,-0.265,-0.142,-0.294,-0.223,0.69,-0.0483,0.359,0.136
TCATATAGGTAATACAGGTGATAGTCGGCATCTA,0.719,1,0.507,0.789,0.315,1.36,1.6,2.3,3.98,3.1
TGAATAAGGTTATAAGATCAGGGAACGTTGCAAA,1.45,1.38,0.228,1.24,-0.00633,2.31,0.925,1.57,1.06,1.53
TCTTGTAGATCATAGGTTAAGAAAGCCGAAGCCT,1.15,0.999,-0.0576,0.991,0.0364,2.8,4.38,5.93,4.93,6.23
ACAGACAGGTGATGAAGGTAACTAAGGCTATCAT,-0.0463,-0.218,-0.177,0.0824,-0.634,0.196,0.606,0.00614,0.045,0.0556
CGTCGAAGGTCATAGGAGGTCAGTGAAGACAGAT,7.63,7.68,5.14,6.27,0.859,5.98,5.54,6.05,3.04,4.92
TCTACTAGTTGATTAGGGCAACCGAAACAGCGGA,-0.0181,-0.4,-0.422,0.0832,-0.553,0.777,0.366,1.66,3.06,2.31
